Results: article PMC7862700, “An all-to-all approach to the identification of sequence-specific readers for epigenetic DNA modifications on cytosine”

Assays:
Assay in all cases: DAPPL (digital affinity profiling via proximity ligation, sequencing); 10 mM Tris-HCl pH 7.5, 50 mM NaCl, 1 mM DTT, 4% glycerol, room temperature, 30 min; GST-TFs on glutathione beads, 16-mer random dsDNA library, 0.1% formaldehyde crosslink after washing; high values mean tight binding
Conditions in all cases: protein: recombinant; tags: N-terminal GST; dsDNA, one strand shown
[1] = biological target: T1, FLI1 (Homo sapiens, UniProt Q01543 1-452)
T1 sequence: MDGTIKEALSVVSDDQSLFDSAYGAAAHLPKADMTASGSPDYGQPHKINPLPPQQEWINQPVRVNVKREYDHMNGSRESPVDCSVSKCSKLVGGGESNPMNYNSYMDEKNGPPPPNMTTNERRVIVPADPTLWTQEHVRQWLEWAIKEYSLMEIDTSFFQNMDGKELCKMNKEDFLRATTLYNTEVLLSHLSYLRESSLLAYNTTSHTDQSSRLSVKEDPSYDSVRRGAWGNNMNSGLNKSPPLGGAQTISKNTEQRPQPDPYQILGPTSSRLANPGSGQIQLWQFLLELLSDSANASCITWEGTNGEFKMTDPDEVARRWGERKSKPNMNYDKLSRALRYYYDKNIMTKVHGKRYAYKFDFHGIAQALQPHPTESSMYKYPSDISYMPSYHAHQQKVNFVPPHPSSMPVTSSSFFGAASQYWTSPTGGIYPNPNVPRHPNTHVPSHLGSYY
In short: (§1)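 The binding signal reported is, for every hexamer, its read frequency for a factor over its read frequency for the tag-only sample. Reads came from pools of yeast-expressed, GST-fused human transcription factors on glutathione beads, barcoded with DNA and mixed with that sample, which were incubated with 200 nmole of a random double-stranded 16-mer DNA library in Tris/NaCl/DTT/glycerol buffer at room temperature for 30 min. After washing, the pools were crosslinked with 0.1% formaldehyde, proximity-ligated with BsaI/T4 ligase for 1 h at 37 °C, PCR-amplified and sequenced on an Illumina NextSeq500.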

[2] = biological target: T2, ELK1 (Homo sapiens, UniProt P19419 1-428)
T2 sequence: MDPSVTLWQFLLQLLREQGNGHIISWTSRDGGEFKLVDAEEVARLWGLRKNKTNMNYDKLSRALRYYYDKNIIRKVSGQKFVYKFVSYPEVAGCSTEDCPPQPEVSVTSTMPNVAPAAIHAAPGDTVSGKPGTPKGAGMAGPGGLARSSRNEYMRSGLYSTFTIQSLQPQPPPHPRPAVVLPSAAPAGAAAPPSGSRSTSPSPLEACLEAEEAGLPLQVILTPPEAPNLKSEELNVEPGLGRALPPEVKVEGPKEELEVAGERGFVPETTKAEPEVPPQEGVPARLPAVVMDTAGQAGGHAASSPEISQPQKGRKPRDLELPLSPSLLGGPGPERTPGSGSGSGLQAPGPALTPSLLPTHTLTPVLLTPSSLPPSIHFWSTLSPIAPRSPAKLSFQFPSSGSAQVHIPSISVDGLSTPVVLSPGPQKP
In short: as §1

[3] = biological target: T3, GABPA (Homo sapiens, UniProt Q06546 1-454)
T3 sequence: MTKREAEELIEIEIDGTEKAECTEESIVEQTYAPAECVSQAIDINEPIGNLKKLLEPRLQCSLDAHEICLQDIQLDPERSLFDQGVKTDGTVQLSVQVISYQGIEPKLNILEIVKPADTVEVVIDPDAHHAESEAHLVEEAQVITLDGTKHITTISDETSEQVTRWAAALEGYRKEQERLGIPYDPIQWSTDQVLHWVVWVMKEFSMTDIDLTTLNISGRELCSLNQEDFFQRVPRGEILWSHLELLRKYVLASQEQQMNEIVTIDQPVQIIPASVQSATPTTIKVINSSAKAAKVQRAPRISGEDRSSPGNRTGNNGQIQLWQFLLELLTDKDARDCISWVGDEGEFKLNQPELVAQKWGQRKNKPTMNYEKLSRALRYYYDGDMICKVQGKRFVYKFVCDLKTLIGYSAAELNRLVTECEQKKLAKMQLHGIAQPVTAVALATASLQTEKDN
In short: as §1

[4] = biological target: T4, ERG (Homo sapiens, UniProt P11308 1-479)
T4 sequence: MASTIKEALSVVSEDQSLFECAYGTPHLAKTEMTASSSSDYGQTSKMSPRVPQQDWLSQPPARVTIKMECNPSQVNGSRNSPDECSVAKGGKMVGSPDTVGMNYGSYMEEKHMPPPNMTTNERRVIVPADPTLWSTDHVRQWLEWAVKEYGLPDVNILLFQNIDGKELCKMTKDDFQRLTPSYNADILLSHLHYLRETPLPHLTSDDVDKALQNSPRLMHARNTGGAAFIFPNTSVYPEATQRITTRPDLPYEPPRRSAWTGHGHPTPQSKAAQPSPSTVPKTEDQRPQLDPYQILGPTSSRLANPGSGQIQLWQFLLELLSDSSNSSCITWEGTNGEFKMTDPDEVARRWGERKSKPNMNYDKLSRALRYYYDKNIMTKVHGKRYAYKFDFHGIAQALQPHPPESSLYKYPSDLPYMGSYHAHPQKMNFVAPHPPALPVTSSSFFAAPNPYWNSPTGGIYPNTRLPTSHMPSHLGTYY
In short: as §1

[5] = biological target: ELF1 (Homo sapiens, UniProt P32519 1-619)
Chain of ELF1 (P32519 whole entry): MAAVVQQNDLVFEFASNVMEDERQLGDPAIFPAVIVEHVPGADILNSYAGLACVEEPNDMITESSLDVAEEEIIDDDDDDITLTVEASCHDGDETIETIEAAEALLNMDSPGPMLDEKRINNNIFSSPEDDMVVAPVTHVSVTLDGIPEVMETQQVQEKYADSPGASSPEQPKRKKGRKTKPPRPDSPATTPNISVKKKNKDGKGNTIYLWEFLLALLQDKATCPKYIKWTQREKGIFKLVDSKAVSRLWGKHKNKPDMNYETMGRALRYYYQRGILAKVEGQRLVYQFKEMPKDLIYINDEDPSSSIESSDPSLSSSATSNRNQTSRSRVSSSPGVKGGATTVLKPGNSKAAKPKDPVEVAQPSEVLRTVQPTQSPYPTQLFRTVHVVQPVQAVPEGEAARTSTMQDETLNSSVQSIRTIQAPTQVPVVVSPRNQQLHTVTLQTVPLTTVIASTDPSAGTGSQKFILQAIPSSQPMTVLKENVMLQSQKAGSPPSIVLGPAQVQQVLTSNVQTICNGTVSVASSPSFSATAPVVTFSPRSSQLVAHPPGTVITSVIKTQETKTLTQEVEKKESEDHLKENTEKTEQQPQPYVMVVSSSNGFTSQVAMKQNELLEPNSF
In short: as §1

[6] = biological target: T5, EHF (Homo sapiens, UniProt Q9NZC4 1-300)
T5 sequence: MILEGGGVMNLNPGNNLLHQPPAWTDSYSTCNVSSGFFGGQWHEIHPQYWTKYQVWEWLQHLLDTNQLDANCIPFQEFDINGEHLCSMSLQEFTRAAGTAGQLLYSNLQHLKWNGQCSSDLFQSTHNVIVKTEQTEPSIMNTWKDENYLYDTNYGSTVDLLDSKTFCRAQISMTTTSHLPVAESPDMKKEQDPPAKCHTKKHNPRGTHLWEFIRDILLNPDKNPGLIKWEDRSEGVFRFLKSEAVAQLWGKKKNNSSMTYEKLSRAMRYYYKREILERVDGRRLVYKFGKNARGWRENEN
In short: as §1

[7] = biological target: SPI1 (Homo sapiens, UniProt P17947 1-270)
In short: as §1

[8] = biological target: SPIB (Homo sapiens, UniProt Q01892 1-262)
Chain of SPIB (Q01892 whole entry): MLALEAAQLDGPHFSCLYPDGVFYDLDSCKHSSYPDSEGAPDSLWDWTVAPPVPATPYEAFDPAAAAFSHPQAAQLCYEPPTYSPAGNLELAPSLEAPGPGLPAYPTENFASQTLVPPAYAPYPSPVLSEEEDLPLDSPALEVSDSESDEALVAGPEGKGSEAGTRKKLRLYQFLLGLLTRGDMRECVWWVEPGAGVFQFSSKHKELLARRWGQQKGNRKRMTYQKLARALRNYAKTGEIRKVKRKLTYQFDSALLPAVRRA
In short: as §1

[9] = biological target: T6, ELK3 (Homo sapiens, UniProt P41970 1-407)
T6 sequence: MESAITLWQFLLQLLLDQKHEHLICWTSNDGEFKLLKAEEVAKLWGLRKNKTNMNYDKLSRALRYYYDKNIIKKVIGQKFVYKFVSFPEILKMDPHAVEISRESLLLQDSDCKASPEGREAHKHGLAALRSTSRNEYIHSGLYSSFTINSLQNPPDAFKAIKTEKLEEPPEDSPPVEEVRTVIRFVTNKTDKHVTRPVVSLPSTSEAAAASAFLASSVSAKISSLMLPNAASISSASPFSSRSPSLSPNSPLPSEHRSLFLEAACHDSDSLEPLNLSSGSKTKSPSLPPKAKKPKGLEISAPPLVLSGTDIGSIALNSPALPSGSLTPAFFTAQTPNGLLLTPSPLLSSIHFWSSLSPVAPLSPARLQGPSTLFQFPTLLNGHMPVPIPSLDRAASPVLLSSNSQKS
In short: as §1

Question: How did the binding signal [1] turn out when TAGCAT was run?
Answer: 1.16 fold enrichment (6-mer frequency, TF over GST control)

Question: What about the binding signal [2] of the same sequence?
Answer: 1.15 fold enrichment (6-mer frequency, TF over GST control)

Question: What about the binding signal [3] of the same sequence?
Answer: 1.05 fold enrichment (6-mer frequency, TF over GST control)

Question: What about the binding signal [4] of the same sequence?
Answer: 1.11 fold enrichment (6-mer frequency, TF over GST control)

Question: What about the binding signal [5] of the same sequence?
Answer: 1.17 fold enrichment (6-mer frequency, TF over GST control)

Question: And the binding signal [6]?
Answer: 1.14 fold enrichment (6-mer frequency, TF over GST control)

Question: And the binding signal [7]?
Answer: 1.07 fold enrichment (6-mer frequency, TF over GST control)

Question: And the binding signal [8]?
Answer: 1.05 fold enrichment (6-mer frequency, TF over GST control)

Question: And the binding signal [9]?
Answer: 1.13 fold enrichment (6-mer frequency, TF over GST control)
